A selection: hits, their analogues and other compounds. The true share with any hit is near 5.7%.
NR3A LBD binder = binders of NR3A ligand-binding domain, primary screen, biophysical, differential scanning fluorimetry, uHTS; 2.5% of 340,000 active; Glutamate receptor ionotropic, NMDA 3A (GRIN3A) ligand-binding domain; Tm shift relative to glycine control, % at 25 µM; NR3A LBD differential scanning fluorimetry, Tm shift; 0% = protein alone, 100% = glycine-bound protein;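 active = melting temperature shift of at least 10% of the positive control shift, at one fixed dose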
MPTP inh = mitochondrial permeability transition pore inhibitors, primary screen, biochemical, isolated mouse mitochondria, absorbance; Ca2+ swelling absorbance, 30 min; inhibition, % at 10 µM; 1.4% of 360,000 active; AID 602449, 2012;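 active = inhibition of 50% or more, scaled per plate between neutral and stimulator controls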
rCAG RNA binder = binders of r(CAG) RNA repeats, primary screen, biochemical, fluorescence; AID 651821, 2012; r(CAG) RNA repeat, TO-PRO-1 dye displacement fluorescence; 1.3% of 370,000 active; inhibition, % at 3 µM;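 active = inhibition above the plate cutoff, the mean of all test compounds on that plate plus 3 SD, cut at about 35% in these data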;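 also: higher means more dye released from RNA so lower well fluorescence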
Myeloid diff 2 = induction of myeloid progenitor differentiation, primary screen, cell-based, flow cytometry, MLPCN library. ER-HoxA9 myeloid progenitors, lysozyme-GFP differentiation. 1% of 360,000 active. calls only at 10 µM. AID 624256, 2012;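 active = normalized GFP-positive differentiation at or above the plate's own cutoff, the solvent-only control mean plus 3 SD; inconclusive = no clear call, values can overlap the other calls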;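 also: cells exposed to compound for four days before flow analysis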
FAS TE block = FAS thioesterase domain inhibitors, primary screen, biochemical, fluorescence intensity, uHTS | Fatty acid synthase (Homo sapiens), P49327 | recombinant FAS-TE, OMFH fluorogenic substrate, fluorescence endpoint | inhibition, % at 15 µM | 0.67% of 360,000 active | AID 602261, 2012;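 active = compounds whose normalised, plate-corrected inhibition of enzyme fluorescence in the single-dose primary screen is 50% or more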
Rh123 counter = fluorescence retest of MPTP screen hits in isolated mitochondria, single concentration | shares compounds with MPTP inh | membrane potential, Rhodamine 123 fluorescence | inhibition, % at 10 µM | 78% of 5,000 active | AID 624504, 2012; in the data active = inhibition above about 22%
MPTP abs DR = mitochondrial permeability transition pore inhibitors, dose response, biochemical, absorbance, uHTS hits. shares compounds with MPTP inh. IC50, µM. isolated mitochondria swelling. 58% of 780 active; in the data active = IC50 below about 20 µM
MPTP counter DR = fluorescent counter-screen in isolated mitochondria, dose response, counter-screen for MPTP inhibitor project, biochemical, fluorescence, uHTS hits; shares compounds with MPTP inh; isolated mitochondria counterscreen, fluorescence read-out; IC50, µM; 49% of 780 active; in the data active = IC50 below about 80 µM
Hits are given with their value; 0 = inactive; ? = inconclusive; - = no result shown; + = active, no number.

SMILES	NR3A LBD binder	MPTP inh	rCAG RNA binder	Myeloid diff 2	FAS TE block	Rh123 counter	others
O=C(Nc1ccc(Cl)c(Cl)c1)Nc1cc(C(=O)N2CCOCC2)ccc1N1CCCCC1	0	95	0	0	0	0	MPTP abs DR=18;MPTP counter DR=<2.5
Cc1cc(/C=C2\SC(=S)N(C)C2=O)c(C)n1-c1ccc(O)cc1	0	0	0	0	0	-
Cn1c(-c2cccc([N+](=O)[O-])c2)cnc1NCc1cccc(F)c1	0	0	0	0	0	-
COc1cc2c(c(OC)c1OC)C1(CCCCC1)CC2NCC=C(C)C (centres undefined)	-	-	0	-	-	-
O=C(NCC(=O)N1CC(O)CC1C(=O)N1CC(O)CC1C(=O)OCc1ccccc1)OCc1ccccc1 (centres undefined)	0	0	0	0	0	-
CCCCCCn1c(NCC)nc2c1c(=O)n(C)c(=O)n2C	0	56	0	0	0	86
CCc1c(C(=O)Nc2ccc(OC)c(Cl)c2)[nH]c(C)c1C(C)=O	0	87.8	0	0	0	94.6
COc1ccc(C(=O)CSc2[nH]c(=O)cc(C(F)(F)F)c2C#N)cc1	0	85	0	0	0	76
COc1ccc([C@H]2CC(=O)C=C(c3ccc(C)c4ccccc34)C2)cc1	0	0	0	0	0	-
Cc1noc(C)c1CSc1nc2ccccc2nc1NS(=O)(=O)c1ccc(Cl)cc1	0	88	-	0	0	87
CCN1/C(=C/c2sc(-c3ccccc3C)c[n+]2C)Sc2ccccc21	0	95.0	0	-	0	107.3
CC(C)c1ccc(CNc2nc(NCC3CC3)nc3ccsc23)cc1	-	80	0	0	0	99
CCOC(=O)c1cc2sccc2n1CC(=O)c1ccc2c(c1)OCCO2	0	0	0	0	0	-
C#CCN(Cc1cccc(F)c1)C(=O)c1nnc2c3cc(F)ccc3n(S(=O)(=O)c3ccc(OC)cc3)c2n1	-	-	0	-	-	-
N=c1n(Cc2ccc(Cl)cc2)c2ccccc2n1CC(O)COc1ccccc1 (centres undefined)	0	78	0	?	0	27
COc1ccc(CC(=O)Nc2ccc(-c3cn4ccccc4n3)cc2)cc1	0	0	0	?	0	-
O=S(=O)(c1ccc(N2CCCC2)cc1)C(F)(F)F	0	91	0	+	0	68
Cc1nc2ccc(NC(=O)c3ccc(Cl)c(S(=O)(=O)N(C)c4ccccc4)c3)cc2s1	0	74	0	0	0	69
Cc1ccc(/C=N/n2c(-c3ccccc3)n[nH]c2=S)cc1	0	0	0	0	0	-
CCCCOc1nc2ccccc2nc1C(C#N)S(=O)(=O)c1ccccc1 (centres undefined)	0	51	0	0	0	78
O=C(NC[C@@H]1CC[C@@H](Cc2ccc(-c3ccccc3)cc2)O1)Nc1ccc(Br)cc1	24	60	0	0	0	96
O=C(Nc1cccs1)Nc1c(F)c(F)c(F)c(F)c1F	0	96	0	0	0	84
COCCCNC(=O)CC1C[C@H](C(=O)N2CCCCC2)[C@@]2(C)c3[nH]c4ccc(OC)cc4c3CCN2C1=O (some centres undefined)	0	0	0	0	0	-
O=C(Nc1cccc(F)c1)N1CCc2nc(NCc3cccc(Oc4ccccc4)c3)ncc2C1	-	0	0	0	0	-
N#Cc1cccc(NC(=S)Nc2ccccc2)c1	0	82	0	0	0	90
SMILES	NR3A LBD binder	MPTP inh	rCAG RNA binder	Myeloid diff 2	FAS TE block	Rh123 counter	others
O=C(Nc1ccc(Cl)c(Cl)c1)Nc1cc(S(=O)(=O)N2CCOCC2)ccc1N1CCCC1	11	94	0	0	0	68
Cc1noc(C)c1C(=O)N1CCC1(C)C(=O)NS(=O)(=O)c1cccs1 (centres undefined)	-	0	0	0	0	-
COC(=O)[C@]12C[C@H](CC(=O)NCc3cccc4ccccc34)C(=O)N(Cc3ccco3)C1=C[C@H](COCc1ccccc1)O[C@@H]2C	-	-	0	-	-	-
CCOC(=O)c1sc(NC(=O)CSc2nc3c(cc2C#N)CCCCC3)c(C#N)c1C	0	91	0	0	0	0	MPTP abs DR=0;MPTP counter DR=9.8
O=C(CNC(=O)c1ccc(Cl)cc1Cl)OCc1cn2cc(Br)ccc2n1	0	0	0	0	0	-
CCN(CC)CCOC(=O)c1ccc(NC(=O)CCCN2C(=O)S/C(=C/c3ccc(OC)cc3)C2=S)cc1	0	61	-	0	0	0
CCOc1ccccc1-c1cc(-c2ccc(OC)cc2)nc2c1c(=O)n(C)c(=O)n2C	0	82.8	0	-	0	0	MPTP abs DR=0;MPTP counter DR=0
OCCN1CCN(c2ncnc3c2ncn3[C@H]2CN(Cc3cccs3)C[C@@H](CO)O2)CC1	-	57	0	0	0	0	MPTP abs DR=0;MPTP counter DR=0
Cc1cc(C(=O)NN=Cc2cccc(O)c2)n[nH]1	-	-	0	-	-	-
CCOC(=O)c1csc(NC(=O)C2CCCN(S(=O)(=O)c3cccs3)C2)n1 (centres undefined)	-	-	0	-	-	-
CCNC(=O)Nc1ccc2c(c1)C(=O)N(C)[C@H]1CC[C@H](CC(=O)N[C@H](C)c3ccccc3)O[C@@H]1CO2	-	-	0	-	-	-
CCOC(=O)Cn1nc(C)c(NC(=O)c2ccc(Cl)c([N+](=O)[O-])c2)c1C	0	61	0	0	0	77
N#Cc1cccc(C#N)c1Oc1ccc(S(=O)(=O)Nc2ccc(Cl)cc2)cc1	10.1	76.9	0	0	0	44.9
COc1ccc(Cn2cc(CN3[C@H](C)COc4cc(Br)ccc4S3(=O)=O)nn2)cc1	-	-	0	-	-	-
c1ccc(COc2ccc(OCCCNC3CCCC3)cc2)cc1	0	90.5	0	0	0	0	MPTP abs DR=3.15;MPTP counter DR=42.8
Cc1ccc(NC(=S)NC(CO)C(O)c2ccc([N+](=O)[O-])cc2)cc1 (centres undefined)	0	0	0	0	0	-
Cc1nc2ccc(NC(=O)c3cc(S(=O)(=O)N(C)c4ccccc4)ccc3Cl)cc2s1	0	107	0	0	0	84
O=C(NNC(=O)c1ccncc1)Nc1ccc([N+](=O)[O-])cc1	0	82	0	0	0	92
CCCn1nc(-c2ccccc2)c2nc3ccccc3nc21	0	-	0	-	-	-
O=C(NCc1ccccc1)C(c1cc2ccccc2o1)n1c(=O)c(-c2cc3ccccc3[nH]2)nc2ccccc21 (centres undefined)	-	0	0	0	-	-
Nc1[nH]n(-c2ccccc2)c(=O)c1N=Nc1ccc(F)cc1	-	-	0	-	-	-
CCN(CC)c1ccc(-c2sc(Nc3ccccc3)n[n+]2-c2ccc(F)cc2)cc1	0	60.8	0	+	0	102.0
S=C(NCc1ccco1)Nc1ccc(Oc2ccc(Cl)cc2)cc1	0	73	0	0	0	90
COc1ccc2cc(/C=C3\SC(=S)NC3=O)c(N3CCOCC3)nc2c1	0	80.1	64.5	0	0	72.0
Cc1nnc(N/N=C/c2cc([N+](=O)[O-])c(N3CCC(C)CC3)cc2N2CCC(C)CC2)n1N	0	83	0	0	0	66

High-throughput results deposited in PubChem by several laboratories.
